# This is one part of a sample in which hits are shown more often than they occur.
# SARS PLpro yeast – SARS-CoV PLP inhibition in yeast | S. cerevisiae expressing SARS-CoV PLpro, growth rescue | Potency, µM (top dose mostly 32.9 µM), usual class: activators | 330,000 compounds, 0.19% hits; calls by dose curve; further: nearly all actives have a fitted effect of over 55% in size
# TbPYK inhibitor – T. brucei pyruvate kinase inhibition; Q57TT1; TbPYK enzyme, Kinase-Glo Plus ATP luminescence, 45 min; Potency, µM (top dose mostly 76.8 µM), usual class: inhibitors; 410,000 compounds, 0.12% hits; further: nearly all actives have a fitted effect of over 50% in size
#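 ADP (130 uM final) triggers the TbPYK reaction after compound addition; incubation is 45 min at room temperature. Kinase-Glo Plus is then added and luminescence imaged. Normalized data are fitted to concentration-effect curves.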
# NS1 inh – inhibitors of influenza NS1 protein function; Potency, µM (doses to about 46.1 µM); 270,000 compounds, 0.4% hits; AID 2326; calls by dose curve; further: actives are rising curves; nearly all actives have a fitted effect of over 50% in size
#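 Recovery from NS1-induced slow growth read by OD600 in budding yeast switched to galactose assay medium (pH 6.0, -URA) at 1:100 dilution. Compound 23 nl per well; the matching strain lacking NS1 serves as control.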
# Shiga toxin inh – inhibitors of Shiga toxin in Vero cells. Vero cells, Shiga toxin protein synthesis inhibition reporter. inhibition, % at 38.7 µM. 290,000 compounds, 9.2% hits; in the data active means inhibition mostly above about 28%, no sharp cut-off; inactive means mostly below about 43%
# Cycloheximide cs – counter-screen for Shiga toxin inhibitors: cycloheximide protein synthesis inhibition. AID 2314. 300,000 compounds, 12% hits. cell reporter, cycloheximide protein synthesis inhibition counterscreen. max response, %; in the data active means max response mostly above about 13%, no sharp cut-off; inactive means mostly below about 14%; further: read at 38.3 µM for the half of the compounds with a filed dose
# LmPK inh – LmPK (Leishmania mexicana) enzyme inhibition. purified LmPK, Kinase-Glo ATP luminescence, 1 h. Q27686. Potency, µM (top dose mostly 57.5 µM), most hits filed as inhibitors. 290,000 compounds, 0.37% hits. AID 1721
# Target sequence (Q27686 whole entry, looked up): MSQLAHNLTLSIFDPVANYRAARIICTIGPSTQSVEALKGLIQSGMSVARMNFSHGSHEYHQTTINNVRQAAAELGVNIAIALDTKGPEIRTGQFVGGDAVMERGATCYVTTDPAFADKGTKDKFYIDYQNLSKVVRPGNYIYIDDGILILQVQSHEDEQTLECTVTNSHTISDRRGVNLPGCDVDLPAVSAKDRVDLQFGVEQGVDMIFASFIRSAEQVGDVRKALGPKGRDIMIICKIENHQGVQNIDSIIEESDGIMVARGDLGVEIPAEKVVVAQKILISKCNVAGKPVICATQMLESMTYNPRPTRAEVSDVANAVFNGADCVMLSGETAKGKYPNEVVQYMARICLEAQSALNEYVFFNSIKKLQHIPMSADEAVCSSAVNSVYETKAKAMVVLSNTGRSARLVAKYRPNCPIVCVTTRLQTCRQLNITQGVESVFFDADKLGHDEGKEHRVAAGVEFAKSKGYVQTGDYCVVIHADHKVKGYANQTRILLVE
#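 Pyruvate kinase activity monitored as ATP production (luciferase luminescence). Conditions: 0.1 nM enzyme, 0.5 mM PEP, 0.1 mM ADP, 1 h, RT; normalized against uninhibited and no-enzyme wells.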
# Hits are given with their value; i = inactive; ? = inconclusive; nt = no result given; [ ] = another dose, or the depositor's remark. Unless noted, the call rests on the fitted dose curve; in most records, active means well fitted curve in the direction sought with a large enough effect; inconclusive means small, poorly fitted or top-dose-only effect, or another doubt; inactive means no such curve, though single readings can be large; an effect the other way counts as inactive or inconclusive.
SMILES,SARS PLpro yeast,TbPYK inhibitor,NS1 inh,Shiga toxin inh,Cycloheximide cs,LmPK inh
Cc1c(C(=O)NCc2ccc(C(F)(F)F)cc2)sc(=O)n1Cc1ccc(S(=O)(=O)N(C)C)cc1,nt,i,nt,nt,nt,nt
CC(=O)Nc1ccc(S(=O)(=O)NCCC(=O)NCCOc2ccccc2)cc1,i,i,nt,nt,nt,nt
Cc1cccc(OCc2nnc(SCC(=O)c3cccs3)n2C)c1C,i,i,i,i,21,i
Cc1cc(=O)oc2c(C)c(OCC(=O)Nc3cccnc3)ccc12,i,i,i,41,31,i
O=C(CCS(=O)(=O)c1ccccc1)N1CCCc2ccccc21,i,i,i,56.7,19.2,i
Cc1cc(C(=O)CSc2nc3ccc(Cl)cc3[nH]2)c(C)n1C,i,i,i,i,i,i
CSc1ccccc1NC(=O)Nc1cccc(Cl)c1,i,i,i,84,41,i
CCCOc1cccc(-c2cc(C(=O)N/N=C/c3cccnc3)c3ccccc3n2)c1,i,i,i,76.2,29.9,i
CCc1ccc(/C=C2/SC(=S)N(CC(=O)Nc3nc4ccccc4s3)C2=O)cc1,i,i,i,78.0,21.7,i
Cc1ccc(S(=O)(=O)N/N=C/c2cc([N+](=O)[O-])ccc2O)cc1[N+](=O)[O-],i,i,nt,i,i,i
Oc1cccc2c(NC(=S)Nc3ccc(SC(F)F)cc3)cccc12,i,i,i,134.9,82.3,i
CN1CCN(C(=S)NCCc2ccccc2)CC1,i,i,i,i,35,i
O=C(Nc1nnc(-c2ccc3c(c2)OCCO3)o1)C1CCCCC1,i,i,nt,131,43,i[11.5 µM]
CCC(=O)N/C(N)=N/c1nc(C)c2cc(OC)ccc2n1,i,i,i,71,23,i
Cc1ccc(OCCN2CCN(C)CC2)c([N+](=O)[O-])c1,i,i,i,i,i,i
CCSc1nnc(-c2ccc(Cl)cc2Cl)o1,i,i,i,85,57,i
CNC(=O)Oc1ccc2c(c1)C(=O)c1ccccc1CO2,i,i,i,i,16,i
COc1ccc2nc(N3CCC(C)CC3)c(C#N)cc2c1,i,i,i,92.2,44.1,i
Nc1nnc(SCC(=O)c2ccc3ccccc3c2)s1,i,i,i,151,85,i
Cc1ccc(C(C)NC(=O)COC(=O)C2=COCCO2)cc1C (configuration not stated),i,i,nt,nt,nt,nt
COc1cc(SC)ccc1C(=O)Nc1ccc2c(c1)CCC2,i,i,i,96,31,i
CCN(CC)CC1CN(N=Cc2ccc([N+](=O)[O-])o2)C(=O)O1 (configuration not stated),nt,i,nt,nt,nt,nt
O=C(/C=C/c1ccc2c(c1)OCO2)NCCSCc1ccc(Cl)cc1Cl,i,i,i,i,i,i
Cc1ccccc1CN1CCc2nc(Nc3ccc4c(c3)OCCO4)ncc2C1,nt,i,nt,nt,nt,nt
CC(C)c1onc(C(=O)Nc2cccc(O)c2)c1[N+](=O)[O-],i,i,nt,145,31,i
SMILES,SARS PLpro yeast,TbPYK inhibitor,NS1 inh,Shiga toxin inh,Cycloheximide cs,LmPK inh
O=C(NC12CC3CC(CC(C3)C1)C2)c1cccnc1,i,i,i,i,i,i
COc1ccc(-c2cc(C(=O)NCc3ccco3)c3ccccc3n2)cc1,i,i,i,i,14,i
O=C(Nc1cccc(C(=O)OCc2cc(=O)n3nc(C4CC4)sc3n2)c1)c1ccc(F)cc1,nt,i,nt,nt,nt,nt
COc1cc(/C=N/NC(=O)c2ccc(F)cc2)ccc1OC(=O)c1ccco1,i,i,i,i,21,i
Cc1cccc(NC(=O)CCNC(=O)c2ccccc2Cl)n1,i,i,i,i,i,i
COc1ccccc1C(=O)Oc1ccc(C(C)(C)C)cc1,i,i,i,i,29,i
COC(=O)c1c(-c2ccccc2)csc1NC(=O)c1c(-c2ccccc2)noc1C,i,i,i,i,i,i
O=c1n(Cc2ccccc2Cl)nc2n1-c1ccccc1SC2,i,i,i,40,48,i
Cc1cc(C=C2C(=O)N(C)C(=S)N(C)C2=O)c(C)n1C1CCCC1,i,i,i,i,i,i
O=C(O)c1sccc1S(=O)(=O)N1CCOCC1,i,i,nt,nt,nt,nt
CCOc1ccccc1NC(=O)[C@@H](NC(=O)c1ccccc1F)C(C)C,i,i,i,i,i,i
CCS(=O)(=O)c1nc(S(=O)(=O)c2ccc(Cl)cc2)c(N2CCOCC2)s1,i,i,i,i,i,i
O=C1c2ccccc2C(=O)N1CCCCN(C(=O)c1cc2ccccc2oc1=O)c1ccc(F)cc1F,i,i,i,73.7,59.6,i
CC(=O)N[C@@H](Cc1c[nH]c2ccccc12)C(=O)OCC(=O)Nc1cc(C)on1,nt,i,nt,nt,nt,nt
COc1ccc(-c2[nH]c3c(c2-c2c(-n4cccc4)n(C)c(=O)[nH]c2=O)c(=O)[nH]c(=O)n3C)cc1F,nt,i,nt,nt,nt,nt
CCCCCc1cc(=O)c2ccccc2o1,i,i,nt,nt,nt,nt
C=CCn1c(SCC(=O)Nc2cccc3ccccc23)nnc1-c1cnccn1,i,i,i,i,i,i
O=C(CSC1=NCCS1)Nc1ccc2ccccc2c1,i,i,i,117,36,i
CCc1cc2c(=O)n(CC(C)C)cnc2s1,i,i,i,63,48,i
COCCc1ncc(CN2CCCCC2C(=O)Nc2ccc(Oc3ccccc3)nc2)cn1 (configuration not stated),i,i,i,i,i,i
NS(=O)(=O)C#Cc1ccccc1,nt,nt,nt,15,26,nt
Cc1ccc(S(=O)(=O)N2CCC(N3CCN(C)CC3)CC2)cc1Cl,i,i,i,i,i,i
COC(=O)CCc1ccc(O)cc1,i,i,i,i,i,i
COc1ccc(-n2nc3c(c2NC(=O)c2cc4ccccc4o2)CS(=O)(=O)C3)cc1,i,i,i,i,i,i
O=C(CC1(CC2=NS(=O)(=O)c3ccccc3N2)CCCC1)NCCc1ccccc1,i,i,i,i,8.5,i
SMILES,SARS PLpro yeast,TbPYK inhibitor,NS1 inh,Shiga toxin inh,Cycloheximide cs,LmPK inh
CNc1nc2c(-c3ccc(Cl)cc3)nnn2c2ccccc12,i,i,i,i,i,i
CC(=O)Nc1ccc(NC(=O)c2nc(S(=O)(=O)Cc3ccccc3)ncc2Cl)cc1,i,i,i,94,37,i
COC(=O)c1ccc(CSc2nc3c([nH]c4ccccc43)c(=O)n2-c2cccc(OC)c2)o1,nt,i,nt,nt,nt,nt
Fc1cc(Br)ccc1Nc1nc2ccccc2n2nnnc12,i,i,i,42.5,26.9,i
O=C(NC(=S)Nc1nc(-c2cccc3ccccc23)cs1)c1cc2ccccc2o1,i,i,i,i,i,i
COc1ccc(S(=O)(=O)N(C)Cc2nc(-c3cccc(C)c3)no2)cc1,nt,i,nt,nt,nt,nt
CCc1cc2c(=O)c(-c3ccc4c(c3)OCCO4)coc2cc1OS(C)(=O)=O,i,i,i,78.7,42.2,i
COc1ccc(-c2nc3ccc([N+](=O)[O-])cc3[nH]2)cc1,i,i,i,57.5,60.1,i
CCOC(=O)c1c(C)[nH]c(C)c1S(=O)(=O)N(C)CC(=O)Nc1ccc(OC)cc1,nt,i,nt,nt,nt,nt
CC1(OC(=O)C2CCCC2)C(=O)C=C2C=C(c3ccsc3)N(CCc3ccccn3)C=C2C1=O (configuration not stated),i,i,i,i,i,i[11.5 µM]
Cn1ncc2c(Cl)ncnc21,nt,nt,i,nt,nt,nt
CC(C)NC(=O)c1ccc(-c2ccccc2C(F)(F)F)o1,i,i,i,93,44,i

# Compound activity as filed in PubChem.
